Measurements: PubChem BioAssay AID588832 (Broad Institute, 2011)
Among all 8,000 compounds or so, fewer than 10 were called active. No rule for the calls is given here. The list is a sample of the results.

System: hedgehog, isoform A (Drosophila melanogaster)
Assay: Hh protein inhibition, biochemical readout – plate reader, single concentration, primary screen (AID 588832);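 also: 0% = neutral control wells and 100% = positive control wells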
Details: Biochemical plate reader assay, at 30.3 µM, active compounds read high

inhibition, inactive:
Cc1ccc(S(=O)(=O)NCc2ccc3c(c2)cc(C)n3C)cc1 11.8%
O=C(Cn1ncc2c1-c1ccccc1OC2)Nc1ccc(S(=O)(=O)N2CCCCC2)cc1 6.96%
Cc1ccc2c(c1)N(C(=O)CCC(=O)NCCCN1CCN(C)CC1)CCO2 5.23%
COc1cc(OC)c(NS(=O)(=O)c2coc(C(N)=O)c2)cc1Cl 25%
Nc1nc2n(n1)C(c1cccc(Br)c1)CC(c1ccc(F)cc1)N2 (stereo unspecified) 23.4%
Cn1cccc1Cc1nnc(SCC(=O)Nc2ccccc2F)n1-c1ccc(F)cc1 8.33%
CCOC(=O)Cn1c(=O)n(Cc2ccco2)c(=O)c2ccc(C(=O)NC3CCCC3)cc21 -13%
COc1ccccc1C1C(C(N)=O)=C(C)Nc2nc(-c3ccc(Cl)cc3)nn21 (stereo unspecified) 19.2%
C/C=C/c1cc(OC)c2c(c1)[C@H](C)[C@@H](c1ccc(O)c(OC)c1)O2 0%
CCCc1cc(=O)oc2cc(OC(C)C(=O)NCC3CCC(C(=O)O)CC3)c(Cl)cc12 (stereo unspecified) 7.18%
CC(=O)Oc1cc(O)c2c(=O)c(OC(C)=O)c(-c3ccc(OC(C)=O)c(OC(C)=O)c3)oc2c1 19.3%
Cc1cc2c(cc(C(=O)N3CCC(C(=O)N4CCCC4)CC3)n2Cc2c(F)cccc2Cl)o1 6.84%
Cc1ccc(CNC(=O)[C@@H](NC(=O)C2CCN(C(=O)[C@@H]3CCCN3)CC2)C(C)C)cc1 8.17%
COC(=O)C1=C(C)Nc2ccc(C)cc2S1 0%
CCOc1ccc(NC(=O)CS(=O)(=O)c2cn(C)c3ccccc23)cc1 7.96%
O=C(NCCCN1CCOCC1)c1ccccc1N1C(=O)[C@@H]2Cc3c([nH]c4ccccc34)C(c3cccc(Cl)c3)N2C1=O (stereo partly specified) 0%
CC(C)(C)C(=O)NCCc1nc2ccccc2n1CC(=O)c1ccc(Cl)cc1 0%
COc1ccc(S(=O)(=O)Cc2ccc(C(=O)NC3CCCC3)o2)cc1 8.33%
CCOCCn1c(SCc2ccc(F)cc2)nc2c1c(=O)[nH]c(=O)n2C -3.67%
Cc1ccc(Cl)cc1N1CCN(C(=O)C2CCN(c3nnc(-n4cccc4)s3)CC2)CC1 15.4%
CCOc1ccc(C2CC(c3cccc(OC)c3)n3nc(N)nc3N2)cc1 (stereo unspecified) 15%
CCc1ccc(NC(=O)CSc2nnc(Cn3c(=O)sc4ccccc43)n2C)cc1 16.7%
Cc1cc2ccccc2n1CCNC(=O)C(C)C 5.17%
O=C(Cn1cc2c(n1)CCCC2)NCCCN1CCN(Cc2ccccc2)CC1 4.17%
Cc1c(S(=O)(=O)Nc2cc(Cl)ccc2Cl)c(=O)n(C)c(=O)n1C 5.23%
CCOc1ccc(NC(c2ccccn2)c2oc(CO)cc(=O)c2O)cc1 (stereo unspecified) 1.85%
COc1ccc(Cl)cc1N1C(=O)C2CCCN2C1c1ccc(F)c(F)c1 (stereo unspecified) 14.9%
COc1ccc(CNC(=O)COc2cc3c(c4oc(=O)cc(C)c24)CCC(C)(C)O3)cc1OC 5.12%
CC1Cc2ccccc2N1C(=O)c1cnc2sccn2c1=O (stereo unspecified) -0.943%
c1ccc(Nc2nc3ccccc3n3nnnc23)cc1 1.79%
COc1ccc(-c2cc(=O)oc3c(C)c(OC(C)C(=O)NCc4ccccn4)ccc23)cc1 (stereo unspecified) 4.89%
CC1CCN(Cc2ccc(NC(=O)C3CCN(c4nnc(-n5cccc5)s4)CC3)cc2)CC1 1.99%
CC(=O)NCCn1c(C)cc2ccccc21 0%
O=C(C1COc2ccccc2O1)N1CCn2c(nc3ccccc32)C1 (stereo unspecified) 4.17%
CC(C)(O)CCCC(C)(O)c1ccc(C(=O)O)cc1O (stereo unspecified) 6.9%
Cc1c(S(=O)(=O)Nc2cccc(Cl)c2)c(=O)n(C)c(=O)n1C 0.909%
COc1cccc(-c2nc(C(=O)NCC3CCCO3)cc3c2[nH]c2ccccc23)c1 (stereo unspecified) 0.0615%
Cc1cc2cc(CNC(=O)c3ccc(S(=O)(=O)N4CCCCC4)cc3)ccc2[nH]1 5.36%
COc1ccccc1CNC(=O)[C@H](Cc1c[nH]c2ccccc12)NC(=O)[C@@H]1Cc2ccccc2CN1 3.6%
CCN1C(=O)c2ccccc2S(=O)c2ccc(C(=O)NCCCN3CCCC3=O)cc21 (stereo unspecified) -4.3%
Cc1cc(Nc2cccc(F)c2)n2nc(C)nc2n1 -2.57%
CC(CCc1ccccc1)NC(=O)C1CCN(C(=O)c2sccc2-n2cccc2)CC1 (stereo unspecified) 3.57%
CCOC(=O)c1ccc(NC(=O)COc2cc(=O)n(CC)c3ccccc23)cc1 4.17%
CCOc1ccc(NC(=O)c2cccc(NC3=NC4CS(=O)(=O)CC4S3)c2)cc1 (stereo unspecified) 5.12%
CCc1nn(CC(=O)N2CCN(C)CC2)c(=O)c2cccn12 5.06%
Cn1c(=O)c2c(SC3CCCC3)nc(C3CC3)nc2n(C)c1=O 9.74%
O=C(O)C(c1ccccc1)c1ccccc1 8.45%
COc1ccc(Nc2nc(N)nc(CN3CCc4ccccc4C3)n2)cc1 5%
Cc1noc(C)c1S(=O)(=O)N1CCN(C(c2ccccc2)c2ccc(Cl)cc2)CC1 (stereo unspecified) 8.33%
COCCNC(=O)CS(=O)Cc1nc(-c2ccc(Cl)cc2)oc1C (stereo unspecified) -2.73%
Cc1ccc(-c2nc3cccnc3s2)cc1NS(=O)(=O)c1ccc2c(c1)CCCC2 6.78%
COc1cc2cccc(OC)c(=O)c2c(OC)c1OC -1.79%
COc1ccc(CNS(=O)(=O)c2cc3c(cc2Cl)NC(=O)CO3)cc1 7.24%
CC(C)COC(=O)C1C2C=CC3(CN(C4CCCC4)C(=O)C13)O2 (stereo unspecified) 8.33%
CC(C)OC(=O)c1nnc(Cc2ccc(Cl)cc2)o1 20%
CCc1ccccc1NC(=O)c1cc(S(=O)(=O)N2CCc3ccccc32)cn1C 5.06%
COC(=O)c1ccccc1NC(=O)C1CCCN(c2nnc(-n3cccc3)s2)C1 (stereo unspecified) 0.909%
O=C(CSc1nc2c(c(=O)n1-c1ccccc1)SCC2)N1CCN(c2ccccc2)CC1 5.23%
Cc1cc(Nc2ccc(C(C)C)cc2)n2ncnc2n1 6.72%
O=C(Nc1ccccc1Cl)c1ccc2c(c1)N(Cc1ccc(F)cc1)C(=O)CS2=O (stereo unspecified) 15%
CCCCCCc1cc2cc(/C(N)=N/NC(=O)c3ccncc3)c(=O)oc2cc1O 10.7%
Cc1cc(NC(=O)c2noc3c2CCc2ccccc2-3)n(-c2ccccc2)n1 3.64%
Cc1ccc(C)c(N2CCN(C(=O)c3cc(S(=O)(=O)N4CCOCC4)cn3C)CC2)c1 8.45%
Cc1csc2ncc(C(=O)NC(C)c3ccccc3)c(=O)n12 (stereo unspecified) 7.24%
C[C@@H]1Cc2c(O)c(O)cc(O)c2C(=O)O1 4.89%
Cc1ccc(-c2nc(CS(=O)CC(=O)NCCCN3CC(C)CC(C)C3)c(C)o2)cc1 (stereo unspecified) 3.85%
Nc1nonc1-n1nnc(C(=O)N/N=C/c2ccc(O)cc2)c1CN1CCCCCC1 -1.79%
O=C(COc1ccc2c(c1)oc(=O)c1ccccc12)N[C@@H](Cc1ccccc1)C(=O)O 0%
CCOC(=O)N1CCN(c2cc(=O)n(-c3ccc(Br)cc3)c(=O)[nH]2)CC1 6.78%
COc1ccc(-c2cn3c(C)c(C(=O)Nc4ccncc4)sc3n2)cc1 9.74%
COc1cccc(C2c3[nH]c4ccccc4c3C[C@H]3C(=O)N(c4ccccc4C(=O)N4CCCC4C(=O)O)C(=O)N23)c1 (stereo partly specified) -3.51%
COc1ccccc1NC(=O)NCCCN1CCN(c2cccc(Cl)c2)CC1 -5.49%
CC1(C2CCC3(C)OC3C2)CO1 (stereo unspecified) 7.18%
O=C(COC(=O)C1CC(=O)N(C2CCCCC2)C1)c1ccc(F)cc1 (stereo unspecified) 15%
O=C(NCc1ccco1)C(=O)NCC1OCCN1S(=O)(=O)c1ccccc1 (stereo unspecified) 7.69%
NC(=O)c1cccc2c1C(=O)N(C1CCCCC1)C2 6.78%
COC(=O)C1(Cc2ccc(O)c(CC3OC3(C)C)c2)OC(=O)C(O)=C1c1ccc(O)cc1 (stereo unspecified) 6.79%
CC(C)[C@H](NC(=O)[C@@H]1Cc2c([nH]c3ccccc23)C2c3ccccc3C(=O)N21)C(=O)N1CCC[C@H]1C(=O)O (stereo partly specified) 5.17%
CCN(Cc1ccccc1)S(=O)(=O)c1cc(C(=O)OC)n(C)c1 6.72%
O=c1c2nnn(-c3ccccc3)c2ncn1C/C=C/c1ccccc1 6.96%
COc1cc(OC)cc(C(=O)OCn2nnc3ccccc3c2=O)c1 0%
Cc1cccc(N2CCN(C(=O)CCC(=O)N3CC(C)Oc4ccc(C)cc43)CC2C)c1 (stereo unspecified) 5.06%
COc1c(O)c(O)c2oc(-c3ccccc3)cc(=O)c2c1OC 6.79%
O=C(NCc1cn2ccsc2n1)c1c(F)cccc1Cl 5.46%
CCOc1ccc(C(=O)c2cnc3ccccc3c2N2CCN(CC)CC2)cc1 20%
Cc1c(C)c2c(OCC(=O)N[C@@H](Cc3ccccc3)C(=O)O)cc3c(c2oc1=O)CCC(C)(C)O3 -1.79%

inhibition, active:
COc1ccc(S(=O)(=O)NCc2ccc3c(c2)cc(C)n3C)cc1 62.3%
CC(=O)Oc1cc2cccc(OC(C)=O)c(=O)c2c(OC(C)=O)c1OC(C)=O 57.6%
O=C1C=CC2=C3c4cc(O)c(O)cc4CC3(O)COC2=C1O (stereo unspecified) 70.4%
Cc1ccc(S(=O)(=O)Nc2ccc(O)c3ncccc23)cc1 64.4%
O=c1cc(-c2ccc(O)cc2)oc2c(O)c(O)c(O)c(O)c12 89.5%
